Mdm2-MdmX inh: human Mdm2/MdmX binding inhibition; inhibition, % at 8 µM; actives 3% (n = 330,000); SaOS-2 split-luciferase Mdm2/MdmX complementation, luminescence;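 active = inhibition of at least 50% at 8 µM in the primary screen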
Target sequence (O15151 whole entry, looked up): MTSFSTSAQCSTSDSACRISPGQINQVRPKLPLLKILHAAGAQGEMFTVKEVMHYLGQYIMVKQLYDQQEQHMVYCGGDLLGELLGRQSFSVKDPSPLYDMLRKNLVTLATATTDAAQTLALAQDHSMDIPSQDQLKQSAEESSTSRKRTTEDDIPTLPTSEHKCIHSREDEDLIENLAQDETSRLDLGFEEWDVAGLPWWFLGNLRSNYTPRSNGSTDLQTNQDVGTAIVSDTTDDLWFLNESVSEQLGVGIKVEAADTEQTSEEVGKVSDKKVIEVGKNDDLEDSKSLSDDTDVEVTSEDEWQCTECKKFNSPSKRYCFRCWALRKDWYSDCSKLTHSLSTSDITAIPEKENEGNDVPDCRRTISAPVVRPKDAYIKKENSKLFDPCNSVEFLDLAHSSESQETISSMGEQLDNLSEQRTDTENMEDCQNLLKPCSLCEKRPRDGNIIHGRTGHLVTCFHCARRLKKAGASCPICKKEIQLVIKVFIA
Target sequence (Q00987 whole entry, looked up): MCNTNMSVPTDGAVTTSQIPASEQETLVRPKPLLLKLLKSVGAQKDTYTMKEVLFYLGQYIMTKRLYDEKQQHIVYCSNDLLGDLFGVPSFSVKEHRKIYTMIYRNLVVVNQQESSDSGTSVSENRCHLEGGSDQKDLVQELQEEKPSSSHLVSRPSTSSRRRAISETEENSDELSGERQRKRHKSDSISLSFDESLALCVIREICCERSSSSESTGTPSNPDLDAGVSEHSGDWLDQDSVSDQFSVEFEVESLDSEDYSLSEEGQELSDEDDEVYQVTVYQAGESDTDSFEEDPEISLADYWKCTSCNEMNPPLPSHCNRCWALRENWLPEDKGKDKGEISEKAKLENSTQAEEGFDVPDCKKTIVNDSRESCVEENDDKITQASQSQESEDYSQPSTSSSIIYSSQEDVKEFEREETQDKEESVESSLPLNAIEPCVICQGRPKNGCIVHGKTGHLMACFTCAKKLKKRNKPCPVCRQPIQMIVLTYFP
tim10-1 inh: inhibits growth of tim10-1 mutant yeast; S. cerevisiae tim10-1 ts strain growth, BacTiter-Glo, 24 h; inhibition, % at 20 µM; actives 2.2% (n = 330,000); AID 463190;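 active = inhibition of at least 40%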;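 note: mutant grown at 25 °C; 0% = DMSO wells with yeast and 100% = wells holding no yeast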
TIM10 inh: inhibits growth of TIM10 yeast strain; S. cerevisiae TIM10 strain growth, BacTiter-Glo luminescence, 24 h; actives 1.4% (n = 330,000); inhibition, % at 10 µM;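 active = inhibition of 40% or more at the single tested concentration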;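 note: wild-type TIM10 isogenic control strain grown at permissive 25 °C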
tim23-1 inh: growth inhibitors of tim23-1 mutant yeast. S. cerevisiae tim23-1 growth, BacTiter-Glo luminescence, 24 h. inhibition, % at 20 µM. actives 1.3% (n = 330,000). AID 463212;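 active = growth inhibition of the mutant yeast at or above 50%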;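 note: temperature-sensitive mutant grown at 25 °C; plate controls were DMSO-treated mutant yeast for no effect and medium wells lacking yeast for full effect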
MPTP inh: blocks calcium-induced mitochondrial swelling; actives 1.4% (n = 360,000); isolated mouse mitochondria, Ca2+ swelling absorbance, 30 min; AID 602449; inhibition, % at 10 µM;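 active = inhibition of 50% or more, scaled per plate between neutral and stimulator controls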;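 note: 0% = DMSO wells given calcium and 100% = 1 mM EGTA wells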
tim10 confirm: confirmation of TIM10 yeast growth inhibitors; shares compounds with TIM10 inh; S. cerevisiae tim10 strain growth, BacTiter-Glo luminescence, 24 h; inhibition, % at 10 µM; actives 63% (n = 4,600); AID 463215;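 active = inhibition of yeast growth at or above a set limit in either of two replicates at 10 µM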;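 note: this counterscreen used the strain with wild-type TIM10; 0% = yeast with DMSO and 100% = medium wells lacking yeast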
Active calls of the source: *; . = not tested or not shown. The list is not random: actives were taken first. Their share in the collection is about 6.3%.

SMILES | Mdm2-MdmX inh | tim10-1 inh | TIM10 inh | tim23-1 inh | MPTP inh | tim10 confirm
Cc1ccc(-n2nnnc2SCC(=O)c2cc(C)n(-c3cc(C)on3)c2C)cc1 | 22 | -8 | 43* | -7 | 3 | 3
Cc1ccc(-c2n[nH]c(=S)n2/N=C/c2cccs2)cc1 | -8 | 30 | 52* | 42 | 3 | -22
Cc1ccc(NC(=O)C2CCN(C(=O)OC(C)(C)C)CC2)cc1S(=O)(=O)N1CCCCC1 | 19 | 4 | 56* | 2 | 0 | 4
O=C(COc1cccc2ccccc12)Nc1nc2ccccc2[nH]1 | 7 | 15 | 41* | 20 | 0 | 20
Cc1ccc(S(=O)(=O)Nc2nccs2)cc1[N+](=O)[O-] | 3 | -16 | 0 | 12 | -1 | .
O=C(c1ccc2ccccc2c1)c1cccc(F)c1C(=O)O | . | . | . | . | 0 | .
COCCCn1[nH]c2c3c(ccc2c1=O)C(=O)c1ccccc1C3=O | 7 | 33 | 42* | 41 | -4 | 47*
COC(=O)C1=C(C)N(c2ccc(Cl)cc2)/C(=C/c2cccs2)C1=O | -1 | 32 | 47* | 37 | 0 | 0
COc1cccc2cc(-c3nc4ccccc4o3)c(=O)oc12 | 24 | 26 | 60* | 30 | 0 | 67*
CC(=O)c1ccc2c(c1)Nc1ccccc1S2 | 11 | 16 | 88* | 17 | 2 | 3
COc1cc(NC(=O)[C@H]2O[C@@H](n3ccc(N)nc3=O)[C@H](O)[C@@H]2O)cc(OC)c1OC | . | . | . | . | 1 | .
Cc1nc(SC(C(N)=O)c2ccccc2)c(C#N)c(C)c1C (stereo unspecified) | -34 | 9 | 9 | 2 | 5 | .
CC(=O)OC1C(=O)N(Cc2ccccc2)C1c1ccc(C)cc1 (stereo unspecified) | . | . | . | . | 0 | .
CC(=O)Nc1ccc(C(=O)OCc2ccc(Br)cc2)cc1 | 18 | 34 | 41* | 46 | 0 | 35*
CC(C)c1cc(C(C)C)c(S(=O)(=O)NC(c2ccccn2)C23CC2C3)c(C(C)C)c1 (stereo unspecified) | . | . | . | . | -1 | .
Clc1ccc(C(c2nnnn2C2CCCC2)N2CCN(Cc3ccncc3)CC2)cc1 (stereo unspecified) | 6 | 21 | 21 | 32 | -1 | .
Cc1cccc(C)c1C(O)c1ncc(-c2cccc(C(F)(F)F)c2)[nH]1 (stereo unspecified) | . | . | . | . | 2 | .
O=C(Nc1ccc2c(c1)OCO2)c1ccc2sc([C@@H]3O[C@H](CO)[C@H](O)[C@H](O)[C@H]3O)nc2c1 | . | . | . | . | -1 | .
COc1ccc(NS(=O)(=O)c2ccc(N3CCCCC3)c(NC(=O)C(C)NC(N)=O)c2)cc1 (stereo unspecified) | -28 | 3 | -5 | 13 | 0 | .
O=C(COC(=O)c1ccc2ncsc2c1)NCc1ccccc1Cl | 23 | -35 | -26 | 1 | 0 | .
COC(=O)c1scc(C)c1NC(=O)c1ccc(Cl)cc1 | 6 | 14 | -13 | 11 | 0 | .
CC(=O)c1sc(N/N=C\c2cccc(Br)c2)nc1C | -63 | 37 | 41* | 44 | 9 | -11
CC(C)OC(=O)/C=C1\C[C@@H](c2ccccc2C(F)(F)F)O[C@@H](c2ccccc2C(F)(F)F)O1 | . | . | . | . | 2 | .
O=C(Nc1ccc2c(c1)OCO2)c1cccs1 | -23 | 37 | 47* | 39 | -1 | 37*
Cc1ccsc1/C=N/Nc1nc2ccccc2s1 | -243 | 13 | 40* | 39 | 8 | 44*
SMILES | Mdm2-MdmX inh | tim10-1 inh | TIM10 inh | tim23-1 inh | MPTP inh | tim10 confirm
Cc1c(C(=O)NCc2ccc([N+](=O)[O-])cc2)sc(=O)n1Cc1ccc2c(c1)OCO2 | . | . | . | . | 0 | .
Cc1ccc(-c2cc(N)nc(-c3ccccc3)c2)cc1 | 18 | -26 | -13 | -2 | 2 | .
COC(=O)NC(NC(=S)Nc1cccc(C)c1)C(Cl)(Cl)Cl (stereo unspecified) | -4 | -3 | 12 | -6 | 1 | .
COc1ccc(-c2nn3c(-c4ccco4)nnc3s2)cc1OC | 28 | 39 | 45* | 20 | -2 | -10
CCc1cccc(N=c2c([N+](=O)[O-])nn(-c3ccc(Cl)cc3)n2O)c1 | 8 | 34 | 46* | 34 | 1 | 30
O=C(CSc1ccc(-c2ccccc2)nn1)c1cccs1 | -13 | 21 | 41* | 11 | 6 | 16
CC(=O)c1c(C(C)=O)c(C)n(NC(=O)c2cccnc2)c1C | -10 | 9 | 89* | 14 | -1 | 7
COc1ccc(-c2cc3nc(-c4ccccc4)cc(N4CCCC(O)C4)n3n2)cc1 (stereo unspecified) | 35 | 40 | 42* | 26 | 2 | 34*
COc1ccc2sc(-c3ccccc3OC)c(-c3ccc(SC)cc3)c2c1 | . | . | . | . | 3 | .
CCCCCCC1CCC(C(=O)Nn2c(C)nc3ccccc3c2=O)CC1 (stereo unspecified) | -18 | -4 | -3 | 11 | 6 | .
Cc1ccccc1N1CCN(C(=O)c2ccc(Oc3ccc(C(F)(F)F)cn3)cc2)CC1 | 14 | 38 | 47* | 38 | 0 | 43*
CCC(CO)Nc1ccn2nc(-c3cccc(Cl)c3)cc2n1 (stereo unspecified) | . | . | . | . | 1 | .
CCOC(=O)c1c(C)n(C)c2cc(Br)c(OC)cc12 | -3 | 25 | 13 | 31 | 0 | .
c1cncc(-c2nnc(SCc3nc4ccccc4[nH]3)o2)c1 | -7 | 0 | -6 | -1 | 0 | .
C(=N\Nc1nc(N2CCOCC2)nc(N2CCOCC2)n1)/c1ccco1 | 14 | -8 | 9 | 6 | . | .
Oc1ccc(-c2cccc(-c3ccc(O)cc3)n2)cc1 | -28 | 33 | 44* | 39 | 6 | 32*
Cc1ccc(/C=N/n2c(COc3ccccc3)n[nH]c2=S)s1 | 5 | 39 | 48* | 39 | 6 | 44*
CCNc1nc(N)c(C(=O)c2ccc(Cl)s2)s1 | 11 | 33 | 44* | 21 | 0 | 41*
S=C(NCCc1ccccc1)N/N=C/c1ccc(Cl)cc1 | 5 | 12 | 41* | 42 | 8 | 33*
CCOC(=O)C1=CCN(S(=O)(=O)c2ccc(C)cc2)C1c1cccc(C)c1 (stereo unspecified) | . | . | . | . | 1 | .
CCOc1cc(/C=C2/C(=O)ON=C2C)ccc1OCc1ccc(F)cc1 | 30 | 40 | 43* | 46 | -1 | 25
CC1(C(=O)NS(=O)(=O)c2ccc(C#N)cc2)CCN1C(=O)Cc1cc(F)ccc1F (stereo unspecified) | . | . | . | . | -1 | .
Cc1ccccc1CS(=O)(=O)Cc1ccc(C(=O)NCCCN2CC(C)CC(C)C2)o1 (stereo unspecified) | 9 | -8 | 95* | 0 | 2 | -3
COc1cc(C(=S)N2CCOCC2)ccc1OC(=O)c1ccc([N+](=O)[O-])cc1[N+](=O)[O-] | 37 | 18 | 44* | 13 | 0 | 37*
Cc1cccc(C(=O)NNC(=O)C23CC4CC(CC(C4)C2)C3)c1O | 17 | 4 | 49* | 28 | -2 | 46*
CCOc1ccccc1/C=N/n1c(C2CCCCC2)n[nH]c1=S | -4 | 13 | 43* | 37 | 0 | 50*
COc1ccc(OC)c(NC(=O)CCNS(=O)(=O)c2ccc3c(c2)CC(C)N3C(C)=O)c1 (stereo unspecified) | . | . | . | . | -3 | .
